# In PubChem BioAssay (EPA / NIEHS):
# Active and inactive are the calls of the source. The calls were made as follows: active = hit-call score of the fitted dose curve at least 0.9, where 1 is the maximum; inactive = score below 0.9.
# Read-out: ABC Transporter (ABCC3), ABCC3 (gene 8714)
# Experiment: LTEA_HepaRG_ABCC3: Life Technologies and Expression Analysis (LTEA) Assay for ABC Transporter (ABCC3) using HepaRG (AID 2283462)
# Details: mRNA level, 48 h; actives raise or lower the signal
# Protocol: LTEA_HepaRG is a cell based, multiplexed-readout assay that uses HepaRG, a human liver cell line, with measurements taken at 48 hours after chemical dosing on a 96-well plate.LTEA_HepaRG_ABCC3 is one of 102 assay component(s) measured in the LTEA HepaRG cell culture assay. It is a marker of NR mediated transport.Data from the assay component LTEA_HepaRG_ABCC3 was analyzed into 1 endpoint. This assay endpoint, LTEA_HepaRG_ABCC3, was analyzed with bidirectional fitting relative to DMSO as the negative control and baseline of activity. Using a type of inducible reporter, measures of mRNA induction for gain or loss-of-signal activity can be used to understand regulation of transcription factor activity. To generalize the intended target to other relatable targets, this assay endpoint is annotated to the transporter intended target family, where the subfamily is ABC transporter.
# A total of 1060 chemcials from the ToxCast library were tested in eight-point concentration-response experiments. Cell culture and cytotoxicity assays were conducted at Thermo Fisher Scientific's Custom Services facility (Madison, WI). A single lot of human HepaRG cells (Thermo Fisher Scientific, Frederick, MD) was used for the cell culture experiments. 96-well format collagen type I coated plates of human HepaRG cells were prepared using established methods. Briefly, cryopreserved HepaRG cells were thawed, plated at a density of approximately 100,000 cells/well in HepaRG Thaw, Plate, and General Purpose media (HPRG770, Thermo Fisher Scientific), and incubated for 48 hours. 0.5% DMSO was selected as vehicle control to balance the requisite need of DMSO in HepaRG cultures to maintain differentiation (for example, baseline metabolism, proportions of hepatocytes vs. cholangiocytes), while enabling further hepatic receptor pathway activation (for example, PXR and CAR) in response to chemical exposure. 48 hours after plating, the culture medium was replaced with HepaRG Serum-Free Incudtion Media. Cells were exposed to each test chemical in duplicate and maintained in CO2 incubators for another 48 hours. Chemical plates were thawed to room temperature and 200x concentrations of treatment groups were prepared. 8-point conentration-reponse curves were made with the highest exposure at 100 uM, followed by half-log dilutions, all in 0.5% DMSO. Each test plate contained variouse controls, induction positive controls (1mM phenobarbital), cytotoxicity positive controls ([…] aflatoxin B1), vehicle controls (0.5% DMSO), and total lysis controls (0.5% DMSO). Cell morphology images were taken using an Essen IncuCyte FLR automated microscope, with six 96-well plates imaged in about 24 minutes. Images were captured and exported and JPEG files. Spent culture media was transfered to black-well plates for the LDH assay, and remaining media was sorted at -80 C for later use. Cells were treated with RLT buffer and frozen until shipped for gene expression analysis. Total RNA was isolated from the cell suspension in 75 uL of Buffer RLT (Qiagen, Germantown, MD 20874) by Quintiles/Expression Analysis (Durham, NC) using a custom isolation procedure. Total RNA from each plate well was transferred to a preamplification plate. Fluidigm's 96.96 Dynamic ArrayTM (Fluidigm, Amsterdam, the Netherlands) technology was used for gene expression analyses by quantitative reverse transcription polymerase chain reaction (qRT-PCR, performed by Quintiles/Expression Analysis, Durham, NC)89. Standard TaqManTM Assays (Applied Biosystems/ThermoFisher Scientific, Foster City, CA) were used to assess the expression of 93 genes selected based on their selectivity and sensitivity to important hepatic receptors known to be modulated by environmental chemicals; importance in human hepatocyte functionality; and hepatotoxicity. […]
Compound,outcome,AC50
CN(C)N=O,inactive,
O=[N+]([O-])c1ccc(O)c([N+](=O)[O-])c1,,12.4 µM (active)
CCCCCCCCc1ccc(O)cc1,inactive,
ClC1(Cl)C2(Cl)C3(Cl)C4(Cl)C(Cl)(Cl)C5(Cl)C3(Cl)C1(Cl)C5(Cl)C24Cl (stereo not given),inactive,
CCC(C)(C)c1ccc(O)c(C(C)(C)CC)c1,inactive,
ClCC(Cl)CCl,inactive,
CCN1CCC2(CC1)COc1cc3c(cc12)N(C(=O)c1ccc(-c2ccc(-c4nnc(C)o4)cc2C)cc1)CC3,,71.6 µM (active)
CC12CC1(C)C(=O)N(c1cc(Cl)cc(Cl)c1)C2=O (stereo not given),inactive,
Oc1cccc2cccnc12,inactive,
O=C(Nc1ccc2[nH]ccc2c1)c1cc2cc(F)ccc2n1Cc1cccc(F)c1,inactive,
NC(=O)O,inactive,
C[C@]12CCC(=O)C[C@@H]1CC[C@@H]1[C@@H]2CC[C@]2(C)[C@@H](O)CC[C@@H]12,inactive,
O=C(O)C(Cl)(Cl)Cl,inactive,
O=C1C2(Cl)C3(Cl)C4(Cl)C(Cl)(Cl)C5(Cl)C3(Cl)C1(Cl)C5(Cl)C24Cl (stereo not given),,92.7 µM (active)
O=C(O)C(F)(F)C(F)(F)C(F)(F)C(F)(F)C(F)(F)C(F)(F)F,inactive,
C=CC(=O)OCCCCCC(C)C,inactive,
O=c1[nH]c(=O)[nH]c(=O)[nH]1,inactive,
CCOP(=S)(OCC)Oc1nc(Cl)c(Cl)cc1Cl,inactive,
C[C@@H]1C[C@@H]([C@H](O)CC2CC(=O)NC(=O)C2)C(=O)[C@@H](C)C1,,0.921 µM (active)
C=C(C)C(=O)[O][Sn]([CH2]CCC)([CH2]CCC)[CH2]CCC,,3.06 µM (active)
CC(C)(OO)c1ccccc1,inactive,
CCC(=O)C(CC(C)N(C)C)(c1ccccc1)c1ccccc1 (stereo not given),,36.2 µM (active)
O=C(O)C(F)(F)C(F)(F)C(F)(F)C(F)(F)C(F)(F)C(F)(F)C(F)(F)C(F)(F)C(F)(F)C(F)(F)F,inactive,
Cc1ccccc1N,inactive,
CCOP(=S)(OCC)SCSP(=S)(OCC)OCC,inactive,
Cn1sc(Cl)cc1=O,inactive,
CC(=O)[O][Hg][c]1ccccc1,,13 µM (active)
CC(C)(c1ccccc1)c1ccc(O)c(C(C)(C)c2ccccc2)c1,inactive,
COc1cc(-c2ccc(N)c(OC)c2)ccc1N,inactive,
CC(C)(C)CC(C)(C)c1ccc(O)cc1,inactive,
